# Columns and labels:
# Test in all cases: thermal shift delta Tm vs DMSO control; higher = stronger stabilization (binding)
# Details in all cases: 12.5 µM; protein concentration 2 µM
# [1] = test system: LOC_OS02G45750-cb003
# Summary of the method: (§1)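 The melting temperature shift given here is a triplicate mean, measured against protein that received only DMSO. Melting temperatures came from Boltzmann fits of differential scanning fluorimetry data on E. coli-expressed, purified rice kinase domain constructs. Each 19.5 μl well contained 2 μM kinase, 100 mM potassium phosphate pH 7.5, 150 mM NaCl, 10% glycerol, 5 × SYPRO Orange and compound in DMSO. Plates were scanned from 25°C to 95°C at 0.05°C/s.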
# [2] = test system: LOC_OS02G54510-cb004
# Summary of the method: as §1
# [3] = test system: LOC_OS03G04050-cb001
# Summary of the method: as §1
# [4] = test system: LOC_OS03G12390-cb001
# Summary of the method: as §1
# [5] = test system: LOC_OS03G27990-cb004
# Summary of the method: as §1
# [6] = test system: LOC_OS03G50450-cb001
# Summary of the method: as §1
# [7] = test system: LOC_OS03G50810-cb003
# Summary of the method: as §1
# [8] = test system: LOC_OS04G35114-cb001
# Summary of the method: as §1
# [9] = test system: T1, LOC_OS04G38480-cb003
# T1 sequence (whole entry): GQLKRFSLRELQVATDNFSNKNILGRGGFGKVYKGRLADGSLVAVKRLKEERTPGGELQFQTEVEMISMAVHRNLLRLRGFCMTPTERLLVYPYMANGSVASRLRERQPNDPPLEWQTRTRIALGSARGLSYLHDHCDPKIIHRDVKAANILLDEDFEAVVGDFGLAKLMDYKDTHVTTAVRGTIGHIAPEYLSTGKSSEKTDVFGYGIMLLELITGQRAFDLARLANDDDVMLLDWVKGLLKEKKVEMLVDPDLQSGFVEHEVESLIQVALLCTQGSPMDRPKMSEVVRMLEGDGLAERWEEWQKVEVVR
# Summary of the method: as §1
# [10] = test system: T2, LOC_OS04G41100-cb001
# T2 sequence (whole entry): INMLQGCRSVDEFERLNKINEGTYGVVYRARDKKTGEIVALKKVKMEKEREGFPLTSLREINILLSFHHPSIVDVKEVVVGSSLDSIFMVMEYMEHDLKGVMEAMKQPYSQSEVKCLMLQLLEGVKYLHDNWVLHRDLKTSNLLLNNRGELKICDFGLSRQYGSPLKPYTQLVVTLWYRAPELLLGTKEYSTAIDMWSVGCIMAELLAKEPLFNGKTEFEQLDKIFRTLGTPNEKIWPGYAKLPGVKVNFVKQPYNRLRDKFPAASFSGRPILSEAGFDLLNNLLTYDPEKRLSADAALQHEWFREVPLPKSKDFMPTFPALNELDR
# Summary of the method: as §1
# [11] = test system: LOC_OS04G57630-cb004
# Summary of the method: as §1
# [12] = test system: LOC_OS05G07850-cb002
# Summary of the method: as §1
# [13] = test system: LOC_OS05G16824-cb004
# Summary of the method: as §1
# [14] = test system: LOC_OS05G28520-cb001
# Summary of the method: as §1
# [15] = test system: LOC_OS05G30820-cb001
# Summary of the method: as §1
# [16] = test system: LOC_OS05G43570-cb004
# Summary of the method: as §1
# [17] = test system: LOC_OS06G16330-cb003
# LOC_OS06G16330-cb003, sequence (as listed by the source): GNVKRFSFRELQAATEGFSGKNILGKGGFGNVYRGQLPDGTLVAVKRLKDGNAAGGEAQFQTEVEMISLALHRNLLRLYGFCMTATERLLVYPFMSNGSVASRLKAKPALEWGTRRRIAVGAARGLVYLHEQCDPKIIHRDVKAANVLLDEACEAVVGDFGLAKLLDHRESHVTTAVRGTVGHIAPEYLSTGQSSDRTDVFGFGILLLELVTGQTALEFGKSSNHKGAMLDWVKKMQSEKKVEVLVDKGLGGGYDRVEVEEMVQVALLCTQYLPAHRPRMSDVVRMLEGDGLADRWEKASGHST
# Summary of the method: as §1
# [18] = test system: T3, LOC_OS06G22820-cb001
# T3 sequence (whole entry): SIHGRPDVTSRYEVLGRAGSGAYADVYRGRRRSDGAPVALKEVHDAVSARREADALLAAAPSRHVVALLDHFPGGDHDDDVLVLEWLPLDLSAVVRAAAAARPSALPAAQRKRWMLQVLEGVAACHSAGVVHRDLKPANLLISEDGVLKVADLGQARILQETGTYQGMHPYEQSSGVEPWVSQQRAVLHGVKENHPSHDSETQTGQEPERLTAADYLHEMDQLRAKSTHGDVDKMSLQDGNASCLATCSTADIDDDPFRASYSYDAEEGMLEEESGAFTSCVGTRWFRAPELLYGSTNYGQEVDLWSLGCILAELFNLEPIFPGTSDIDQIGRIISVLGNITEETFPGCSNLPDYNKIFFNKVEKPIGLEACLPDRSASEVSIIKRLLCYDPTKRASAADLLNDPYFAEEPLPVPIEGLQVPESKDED
# Summary of the method: as §1
# [19] = test system: LOC_OS07G06570-cb004
# Summary of the method: as §1
# [20] = test system: LOC_OS07G07230-cb001
# Summary of the method: as §1
Structure (SMILES),thermal shift delta Tm [1] [°C],thermal shift delta Tm [2] [°C],thermal shift delta Tm [3] [°C],thermal shift delta Tm [4] [°C],thermal shift delta Tm [5] [°C],thermal shift delta Tm [6] [°C],thermal shift delta Tm [7] [°C],thermal shift delta Tm [8] [°C],thermal shift delta Tm [9] [°C],thermal shift delta Tm [10] [°C],thermal shift delta Tm [11] [°C],thermal shift delta Tm [12] [°C],thermal shift delta Tm [13] [°C],thermal shift delta Tm [14] [°C],thermal shift delta Tm [15] [°C],thermal shift delta Tm [16] [°C],thermal shift delta Tm [17] [°C],thermal shift delta Tm [18] [°C],thermal shift delta Tm [19] [°C],thermal shift delta Tm [20] [°C]
O=c1nc(N2CCOCC2)oc2c(-c3cccc4c3sc3ccccc34)cccc12,0.04,-0.35,-0.14,-0.44,-0.35,0.04,-0.24,-0.68,0.64,0.24,-0.05,1.07,1.26,-0.27,-0.09,-0.65,-1.74,0.33,0.14,0.66
COc1cc2c(Oc3ccc4[nH]c(C)cc4c3F)ncnc2cc1OCCCN1CCCC1 [Cediranib (AZD2171)],1.17,-0.01,0.25,1.5,0.44,-0.12,2.04,5.53,0.23,0.71,0.99,1.23,1.08,-0.22,0.46,0.17,-0.02,0.55,0.63,0.34
C=CC(=O)Nc1cc(Nc2nccc(-c3c[nH]c4ccccc34)n2)c(OC)cc1N(C)CCN(C)C,1.45,0.35,0.7,5.75,0.52,0.87,1.28,4.03,2.42,0.37,0.51,11,-1.05,0.61,0.72,0.75,6.67,0.58,1.6,0.9
COC1(c2sc3c(N4CCOCC4)nc(-c4cnc(N)nc4)nc3c2C)COC1,1.67,3.13,-0.01,0.74,0.96,4.14,0.91,2.13,1.11,0.5,0.27,5.18,1.1,0.27,0.59,1.45,3.12,0.17,0.85,0.65
COc1cc2nccc(Oc3ccc(NC(=O)NC4CC4)c(Cl)c3)c2cc1C(N)=O [Lenvatinib (E7080)],0.65,0.49,0.79,-0.1,0.31,0.39,0.26,1.09,0.48,0.18,1.31,3.32,-2.91,0.18,0.7,0.32,1.75,0.98,0.84,0.35
O=C(/C=C/c1ccc2ccccc2n1)c1ccncc1,4.53,-0.52,0.27,-1.09,0.7,0.7,0.37,4.4,4.06,2.67,3.08,9.31,4.2,0.46,0.47,0.37,1.41,0.76,0.69,0.31
O=C1Cc2c([nH]c3ccc(Br)cc23)-c2ccccc2N1 [Kenpaullone],6.87,1.11,0.51,5.47,2.21,0.9,2.26,4.7,2.14,2.07,2.67,7.41,3.07,1,2.18,1.21,2.59,0.96,-0.23,0.05
O=c1sn(-c2cccc3ccccc23)c(=O)n1Cc1ccccc1 [Tideglusib],0,0.35,0.13,-1.57,0.89,0.32,-0.5,2.38,0.78,0.34,-0.25,-3.79,-13.5,0.99,0.39,0.01,0.99,0.6,1,0.27
CC(C)NC(=O)C1CCC(n2c(NC(=O)c3ccc(F)cc3)nc3ccc(CN4CCC(C(C)(C)O)CC4)cc32)CC1 (stereo not given) [Belizatinib (TSR-011)],1.72,1.61,0.67,6.22,1.09,0.85,3.76,6.28,1.98,0.49,6.67,8.98,13,4.12,0.47,0.09,4.55,0.48,1.37,0.49
CCNC(=O)C#Cc1ccc2c(C(=Nc3ccc(CN(C)C)cc3)c3ccccc3)c(O)[nH]c2c1,7.14,2.44,-0.2,1.25,0.99,0.07,4.57,9.15,1.25,4.14,2.92,5.17,8.59,0.18,0.42,0.36,1.85,0.09,0.62,-0.34
CC(C)c1cnn2c(NCc3ccccc3)cc(NCCCCCCN)nc12,0.67,0.22,0.33,-0.19,0.14,0.34,0.19,0.56,-0.44,0.32,-0.33,-0.23,-2.84,0.27,0.42,0.43,-0.05,0.96,1.35,0.18
C=CC(=O)Nc1ccc2ncnc(Nc3cccc(Br)c3)c2c1,0.51,0.24,0.68,-0.11,0.2,0.37,0.27,0.79,0.18,0.35,0.39,0.86,-2.41,-0.05,0.56,0.31,-0.95,0.64,0.91,0.32
